Source: PubChem BioAssay (NCI)
Compounds without any hit were thinned out: in the full panel of roughly 83,000, 20% have a hit.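 Activity criterion: percent growth below 10, measured after cells in 96-well plates were exposed to a single compound concentration for 48 hours.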 Calls of active or inactive are those of the source.

tested on: HOP-62 NSCLC; assay: NCI-60 one-dose screen, 48 h (100 = growth as untreated, 0 = no growth, -100 = all killed); settings: 10 µM unless noted
Method: Growth inhibition of the HOP-62 human Non-Small Cell Lung tumor cell line is measured as a screen for anti-cancer activity. Cells are grown in 96 well plates and exposed to the test compound for 48 hours. Compounds are tested at a single concentration, which is 10^-5 M for most compounds. The reported endpoint is percent growth (GI% or GIPRCNT), where numbers from 0 - 100% represent growth inhibition, and numbers from -100% - 0 represent cell death. For example, a value of 40 represents 60% growth inhibition. A value of 0 means no net growth occurred over the course of the experiment. A value of -40 indicates 40% of cells at the beginning of the experiment died by the end of the experiment. A value of -100 means all cells are dead at the end of the experiment.
NCI-60 Human Tumor Cell Lines Screen was performed using the standard one-dose NCI protocol, which is described in more detail at https://dtp.cancer.gov/discovery_development/nci-60/default.htm.
Compounds with GIPRCNT values below 10 were considered active. Activity score was based on GIPRCNT using the following formula: […]
Score is 0 for GIPRCNT values of 100 or above, 50 for GIPRCNT values of 0, and 100 for GIPRCNT values of -100.

Q: Which growth does the source give for `O=C1C(Cl)=C(Nc2ccc3cn[nH]c3c2)C(=O)c2ccccc21` here?
A: -6.04% (active)

Q: How did the growth turn out when `CC(C)[C@H]1CCC2=C3CC[C@]45OC(=O)[C@@]6(CCC(C)(C)C[C@H]64)CC[C@@]5(C)[C@]3(C)CC[C@@]21C` was run?
A: 76.3% [100 µM] (inactive)

Q: For `COc1ccc2nc3ccccc3c(NCCNCCO)c2c1`, which growth is on record?
A: -6.96% (active)

Q: Which growth does the source give for `COC(=O)c1c(C)[nH]c(/C=C2\N=C(c3ccc[nH]3)C=C2OC)c1C` here?
A: -17.5% (active)

Q: With `c1ccc(-c2n[nH]c(-c3ccccn3)n2)nc1` as the compound, how does the growth read?
A: 104% (inactive)

Q: With `COc1ncc(-c2ccc3nccc(C#CCCCCC(=O)O)c3c2)cc1NS(=O)(=O)c1ccc(F)cc1F` as the compound, how does the growth read?
A: 29.9% (inactive)

Q: How did the growth turn out when `COCc1nc2ccccc2[nH]1` was run?
A: 105% (inactive)

Q: With `O=C(O)c1ccccc1C(F)(F)F` as the compound, how does the growth read?
A: 103% (inactive)

Q: For `CC1(C)CC[C@]2(C(N)=O)CC[C@]3(C)C(=CC[C@@H]4[C@@]5(C)C/C(=C/c6ccncc6)C(=O)C(C)(C)[C@@H]5CC[C@]43C)[C@@H]2C1`, which growth is on record?
A: -63.3% [100 µM] (active)

Q: Which growth does the source give for `COc1ccc2c3ccnc(C(F)(F)F)c3n(CCCCN)c2c1` here?
A: 40.1% (inactive)

Q: For `COC(=O)c1cc(O)c2c(c1C(=O)OC)C[C@H]1[C@@H]3CC=C4C[C@@H](O)CC[C@]4(C)[C@H]3CC[C@]21C`, which growth is on record?
A: 20.4% (inactive)

Q: `Cc1ccc2c(n1)C(=O)C(Cl)=C(Nc1ccc(N3CCN(C)CC3)cc1)C2=O` was tested. Which growth did it give?
A: 63.7% (inactive)

Q: How did the growth turn out when `Fc1cc2[nH]ncc2c2c3c(c(-c4cn[nH]c4C(F)(F)F)nc12)C1CCC3C1` (stereo not given) was run?
A: -19.4% (active)

Q: `CC1(C)NCCC[C@]2(C)[C@H]3C=CC4=C5C[C@](C)(CO)CC[C@]5(C)CC[C@@]4(C)[C@]3(C)CC[C@@H]12` was tested. Which growth did it give?
A: -74.5% [100 µM] (active)

Q: With `CN(C)Cc1ccc[nH]1` as the compound, how does the growth read?
A: 117% (inactive)

Q: Which growth does the source give for `CC1Cc2c(Cl)ncnc2N(C)c2ccccc21` (stereo not given) here?
A: 22.8% (inactive)

Q: How did the growth turn out when `c1ccc2c(c1)CN(CCCN1CCOCC1)C2` was run?
A: 103% (inactive)

Q: For `COc1ccc2c(c1)c(-c1noc(C(=O)c3cn(C)c4ncc(Br)cc34)n1)cn2C`, which growth is on record?
A: 53.1% (inactive)

Q: With `COc1cc(-c2nc(SCCC(C)C)nc(Nc3ccccc3)c2C#N)cc(OC)c1OC` as the compound, how does the growth read?
A: 114% (inactive)

Q: How did the growth turn out when `C=C(C)[C@@H]1CC[C@]2(C)[C@H](C(=O)C=C3[C@@H]4C[C@](C)(C(=O)N5CCN(C)CC5)CC[C@]4(C)CC[C@]32C)[C@@]1(C)CCC#N` was run?
A: -84.5% [100 µM] (active)

Q: `CCCCC1COc2cccc3c2N1C=C/C3=C\C(=O)n1ccc2ccccc21` (stereo not given) was tested. Which growth did it give?
A: 79.2% (inactive)

Q: How did the growth turn out when `COc1cc(/C=C/C(=O)/C=C/c2ccc(-n3ccnc3C)cc2)ccc1O` was run?
A: 88.5% (inactive)

Q: For `COc1ccc(C(=O)c2nccc3cc(OC)c(OC)cc23)cc1OC`, which growth is on record?
A: 95.3% (inactive)

Q: Which growth does the source give for `Cc1ccc(NCCN2CCCCC2)c2c(=O)c3ccccc3sc12` here?
A: 55.6% (inactive)

Q: How did the growth turn out when `C=CC1=C(C)C2=NC1=CC1=NC(=CC3=C(C)C4=C(O)C(C(=O)O)C(=C5NC(=C2)C(C)C5CCC(=O)O)C4=N3)C(CC)=C1C` (stereo not given) was run?
A: 121% (inactive)

Q: With `COc1ccc(NC(=S)NNc2ccc(-c3ccc(OC)c(OC)c3)nn2)cc1` as the compound, how does the growth read?
A: 97.8% (inactive)

Q: For `CCCSc1nc(N)nc2nc[nH]c12`, which growth is on record?
A: 95.7% (inactive)

Q: How did the growth turn out when `c1cc2ccc1CNCCN1CCNCc3ccc(cc3)Oc3ccc(cc3)CNCCN(CCNCc3ccc(cc3)O2)CCNCc2ccc(cc2)Oc2ccc(cc2)CNCC1` was run?
A: -78.2% (active)

Q: With `COc1c(B(O)O)cccc1-c1nc2ccc3[nH]ncc3c2c2c1CCC2` as the compound, how does the growth read?
A: 48.7% (inactive)

Q: With `Cn1cc(-c2noc(-c3cn(C)c4ncc(F)cc34)n2)c2cc(Cl)ccc21` as the compound, how does the growth read?
A: 68.4% (inactive)

Q: For `CC(C)C1=NOC(=O)C1=Cc1cn(-c2ccccc2)nc1-c1cccc([N+](=O)[O-])c1`, which growth is on record?
A: 99.1% (inactive)

Q: For `CCCCN(CCCC)CC(O)c1ccc(OCc2ccccc2)c2ccccc12` (stereo not given), which growth is on record?
A: 109% (inactive)

Q: `O=C(NNc1ccc(-c2ccccc2)nn1)c1ccccc1` was tested. Which growth did it give?
A: 104% (inactive)

Q: Which growth does the source give for `Oc1ccc(N=Nc2nccs2)c(O)c1` here?
A: 79% (inactive)

Q: `C[C@@H]1C[C@H]2C(=O)O[C@@H](C)[C@H](NC(=O)[C@H](Cc3cc(F)cc(F)c3)NC(=O)Nc3ccc(C4CC4)cc3F)C(=O)N3CCC[C@H]3C(=O)N3CCCC[C@H]3C(=O)N[C@@H](C)C(=O)N2C1` was tested. Which growth did it give?
A: 27.8% (inactive)

Q: For `O=C(NNc1ccc(-c2ccccc2)nn1)c1ccc(F)cc1`, which growth is on record?
A: 106% (inactive)

Q: With `CC1(C)CC[C@]23CC[C@]4(C)[C@H](CC[C@@H]5[C@@]6(C)C/C(=C/c7ccncc7)C(=O)C(C)(C)[C@@H]6CC[C@]54C)[C@H]2[C@H]1OC3=O` as the compound, how does the growth read?
A: 10.2% [100 µM] (inactive)

Q: How did the growth turn out when `COc1ccc(OC)c([N+](=O)[O-])c1C(=O)CNC(C)=O` was run?
A: 105% (inactive)

Q: Which growth does the source give for `CC1=CCc2ccccc21` here?
A: 101% (inactive)

Q: `COC(=O)[C@]1(C)CC[C@]2(C)CC[C@]3(C)C(=CC(=O)[C@@H]4[C@@]5(C)CCC(=O)NC(C)(C)[C@@H]5CC[C@]43C)[C@@H]2C1` was tested. Which growth did it give?
A: -70.8% [100 µM] (active)
